Measurements as given in the supplement of paper PMC3334620.
In all, about 33,000 sequences were measured (“E-score (-0.5 to 0.5)”: median about -0.0059, highest 2% from about 0.26 on). The full list was thinned out, with the highest values kept by preference.

target: T1, Cin5 (UniProt P40917); test: PBM E-score (8-mer binding enrichment) (E-score (-0.5 to 0.5)); higher = stronger / more preferred TF binding; conditions: protein concentration: 100 nM; construct: GST-full length
T1 sequence: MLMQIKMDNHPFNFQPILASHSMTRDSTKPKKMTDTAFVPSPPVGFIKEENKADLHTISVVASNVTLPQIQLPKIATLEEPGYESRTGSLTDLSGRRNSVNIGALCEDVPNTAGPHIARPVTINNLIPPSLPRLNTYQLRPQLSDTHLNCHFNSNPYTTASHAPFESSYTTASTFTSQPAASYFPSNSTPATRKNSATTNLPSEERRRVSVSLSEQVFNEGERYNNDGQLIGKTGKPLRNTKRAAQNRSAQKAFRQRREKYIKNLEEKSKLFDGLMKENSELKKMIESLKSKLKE
Protocol: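 Universal 'all 10-mer' protein binding microarrays (Agilent AMADID 015681) probed with GST-tagged S. cerevisiae TFs (full-length or DBD) made by in vitro transcription/translation (PURExpress), about 100-200 nM. Bound TF was detected with fluorescent anti-GST. Each ungapped 8-mer (which stands for itself and its reverse complement) is scored by the PBM enrichment score (E-score), a modified Wilcoxon-Mann-Whitney statistic from -0.5 to +0.5, computed with the Universal PBM Analysis Suite. Scale: above 0.35 generally sequence-specific binding.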

Row | Sequence | PBM E-score
1 | ATATATGG | 0.24
2 | GCTCTTAA | -0.0595
3 | AGCCCCAG | -0.0735
4 | AATACATG | 0.195
5 | TAACATGA | 0.071
6 | ATAACCAA | 0.258
7 | AGCTGCCG | -0.0554
8 | AGTATTCC | 0.225
9 | ACAGCTTG | 0.11
10 | GCTTACAC | 0.391
11 | GTAATCCA | 0.281
12 | ATTAACTC | 0.17
13 | AATATTAT | 0.343
14 | GACTCCAA | -0.226
15 | CCTGCGAG | -0.0365
16 | CCATCATA | 0.05
17 | GGCGGCAA | -0.184
18 | AGGTCCTC | -0.134
19 | ACTAATTA | 0.228
20 | ACTAGCAA | 0.00926
21 | AGGTGGTA | 0.0927
22 | TATGGTAA | 0.288
23 | AATTCACG | -0.0153
24 | ATAATCAT | 0.377
25 | ACATTCAC | 0.093

Row | Sequence | PBM E-score
26 | CGCGTCGA | 0.0758
27 | ACGGCAAA | 0.0612
28 | ATACTCAA | 0.204
29 | TCACCAGA | -0.144
30 | GCATAAGC | 0.276
31 | AGGCTGAC | 0.0576
32 | CAATATTC | 0.102
33 | AAGTTGCC | -0.0351
34 | CAATCCTC | -0.129
35 | AACTATAG | 0.051
36 | CCCATCGC | 0.0166
37 | GTGCTCGA | -0.0887
38 | ATACGTAA | 0.386
39 | ATAGTGTC | 0.0674
40 | GGCGCGGA | -0.189
41 | CGGCCAAG | -0.069
42 | CGGCCGTC | -0.125
43 | AATTACGC | 0.073
44 | ATCGCTTA | 0.0758
45 | AAACATAT | 0.269
46 | CCAGTTAA | 0.134
47 | ACGGCCGA | 0.0311
48 | ATAGATAC | 0.224
49 | AATTTACG | 0.234
50 | GGGAATGA | 0.277

Row | Sequence | PBM E-score
51 | GAACTGGA | 0.158
52 | GAGACGAA | 0.0297
53 | ATAAGACA | 0.105
54 | GGAGCTCC | -0.164
55 | GCACTGAA | -0.0379
56 | CATTTTAG | 0.137
57 | ACTCTTGC | -0.108
58 | ACAATACG | 0.05
59 | CTGTAATA | 0.105
60 | ATTCGTAA | 0.304
61 | GAAATATC | 0.111
62 | TATTAACA | 0.195
63 | CGATTACA | 0.177
64 | CTGATGTC | 0.184
65 | ACATAAGA | 0.3
66 | CTTTATAA | -0.0352
67 | CTAATCTA | 0.00395
68 | CCGCCGAC | -0.119
69 | ATTAGTTA | 0.315
70 | GTTAGTTA | 0.225
71 | AATATTGT | 0.28
72 | GGGATTAA | 0.23
73 | CTCACATA | 0.164
74 | CTTAACAC | 0.152
75 | AACTCAAT | 0.165

Row | Sequence | PBM E-score
76 | CGAGTAGA | -0.139
77 | ATTTGTTA | 0.179
78 | ACTTTTAG | -0.0275
79 | CTAGGAAC | -0.124
80 | ATTATACC | 0.187
81 | ATTGTTAC | 0.276
82 | CCACGCAG | -0.0201
83 | GACTGAAA | -0.0204
84 | TCCCTTAA | -0.186
85 | ATGATTAC | 0.362
86 | CAAGCTGA | 0.233
87 | AACATTAT | 0.261
88 | TACTAATA | 0.193
89 | CGGGTAGC | -0.214
90 | ATTATTCA | 0.262
91 | CTAGCCGC | 0.0223
92 | TTATAAAA | 0.289
93 | CAGGGACA | -0.0907
94 | GCAGATAA | 0.0212
95 | ACTGCCCT | -0.0972
96 | CGGACTTC | -0.131
97 | CCAAAGCG | -0.0566
98 | CCAGATTA | 0.225
99 | AACATTAA | 0.114
100 | AATTAATG | 0.221

Row | Sequence | PBM E-score
101 | ATATAAAG | 0.137
102 | CCACATAG | -0.0996
103 | TATCGTAA | 0.28
104 | GAGTATTA | 0.178
105 | ATCCGTTA | 0.29
106 | AGGTAATG | 0.124
107 | CATATATC | 0.102
108 | ATACTAAG | 0.012
109 | CGTAGTGC | -0.0666
110 | CTCCGCCC | -0.173
111 | CTCCGCTA | -0.116
112 | AATTACGA | 0.313
113 | GTCTAGCA | -0.0616
114 | AGGCAGTG | 0.141
115 | CGCATCTA | 0.271
116 | GTTACGTA | 0.305
117 | ATAAGCCA | 0.11
118 | GGGTAATA | 0.122
119 | AATTCTCA | 0.0439
120 | AGCTTACC | 0.226
121 | GTATTAAC | 0.00428
122 | AACATTAG | -0.0325
123 | AACTCGAT | 0.15
124 | ACACACCG | -0.137
125 | CCAGCGAG | -0.0473

Row | Sequence | PBM E-score
126 | CGGTAATC | -0.0552
127 | ATAATATA | 0.345
128 | ATCAAACA | 0.274
129 | GCAATCAA | 0.195
130 | AGCTTACG | 0.337
131 | ATACAACG | 0.174
132 | AAATTCTC | -0.0624
133 | ATATCATA | 0.288
134 | CTCGCTTA | 0.346
135 | AATCATTG | 0.207
136 | ACGTGGAA | -0.00812
137 | CACCCGGC | -0.351
138 | CAAGTGAG | -0.036
139 | CACTGTAC | -0.0867
140 | ATGCGCAA | 0.128
141 | GCACCGAC | -0.0796
142 | CCACAGAC | -0.0305
143 | CACATAGC | -0.142
144 | AGCTTCAG | -0.115
145 | AAGTCAGA | 0.0006
146 | CGTGATGA | -0.0266
147 | AAGCTTAC | 0.282
148 | AACGTAAC | 0.217
149 | ATTTATAA | 0.299
150 | ATAAGCGG | 0.206

Row | Sequence | PBM E-score
151 | AATGCAAC | 0.0401
152 | TAAGCGAA | 0.275
153 | CTTAGATC | -0.0574
154 | AAGGTTAA | 0.0178
155 | AATACGTA | 0.313
156 | ATATACAA | 0.266
157 | GCTGATTA | 0.279
158 | ACGTCTCA | 0.124
159 | CATCCACG | 0.0707
160 | CCGCGGGA | 0.316
161 | CTTACATC | 0.213
162 | ATTAATGG | 0.156
163 | CTGACCGC | -0.068
164 | AAATTATT | 0.183
165 | CAAGGGTG | -0.166
166 | GAGCTCCA | -0.092
167 | ACCCCGAT | 0.155
168 | CCGGGACG | -0.162
169 | AGGAGACC | -0.201
170 | AACCCTAT | 0.107
171 | TCACGTAA | 0.322
172 | CAAGCACA | -0.0819
173 | TCCATTCA | 0.0889
174 | CATTCTGG | 0.0333
175 | ATACAACA | 0.272
